Results taken from PubChem BioAssay (Tox21).
Values joined by “and” are separate entries in the source; they are usually repeats but may differ in a detail not shown here. Equal values may be shown once. Unmarked numbers belong to inactive results. Inconclusive results are not listed. Entries that show only a call come without a potency. Active and inactive are the calls of the source. Unless noted, calls come from the whole dose curve; as a rule, active = well fitted curve in the direction sought with a large enough effect in the repeat runs; inconclusive = weak or mixed curves; inactive = no such curve, though single readings can be large; an effect the other way counts as inactive or inconclusive.

Assays:
[1] = qHTS assay for small molecules that induce genotoxicity in human embryonic kidney cells expressing luciferase-tagged ATAD5 (AID 651632); note: nearly all actives have a fitted effect of over 15% in size; note: potency is the fitted concentration of half-maximal effect
Procedure, shortened: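 ATAD5-luc HEK293T, 2,000 cells/well; cpd or DMSO pin-transferred; 16 hr, 37C/5% CO2; Amplite 30 min RT; luminescence.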

[2] = qHTS assay for small molecule agonists of the p53 signaling pathway - cell viability (AID 651633; calls by dose curve; note: nearly all actives have a fitted effect of over 30% in size; note: potency is the fitted concentration of half-maximal effect)
Procedure, shortened: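 p53RE-bla cells were treated with compound for 16 hours at 37 C. Cytotoxicity was then measured as CellTiter-Glo luminescence after 30 min at room temperature.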

[3] = qHTS assay for small molecules that induce genotoxicity in human embryonic kidney cells expressing luciferase-tagged ATAD5 - cell viability (AID 651634; calls by dose curve; note: nearly all actives have a fitted effect of over 25% in size; note: potency is the fitted concentration of half-maximal effect)
Procedure, shortened: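 Fluorescence from CellTiter-Fluor, reporting protease activity within live cells, served as the viability read-out. HEK293T cells carrying luciferase-tagged ATAD5 had been treated with compound for 15.5 hr at 37C.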

[4] = qHTS assay for small molecule disruptors of the mitochondrial membrane potential (AID 720635); note: potency is the fitted concentration of half-maximal effect
Procedure, shortened: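 HepG2 cells exposed to compound 1 hr at 37C, then Mito-MPS dye 30 min. Ratio read of aggregate (540/590 nm) versus monomer (490/535 nm) fluorescence.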

[5] = qHTS assay to test for compound auto fluorescence at 590 nm (red) in HepG2 cells (AID 720674)
Procedure, shortened: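 Fluorescence at 590 nm emission following 540 nm excitation was recorded from HepG2 wells one hour after compound transfer, with DMSO-only wells as vehicle and Rose Bengal sodium equivalency as the scale.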

[6] = qHTS assay to test for compound auto fluorescence at 535 nm (green) in HepG2 cells (AID 720675)
[7] = qHTS assay to test for compound auto fluorescence at 460 nm (blue) in HEK293 cells (AID 720678)
Procedure, shortened: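 HEK293, 2,000 cells/well, 10% dialyzed FBS; attach 4-5 hr 37C; pin compound or DMSO; o/n 37C/5% CO2; fluorescence 405/460 nm; triamterene-equivalent units.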

[8] = qHTS assay to test for compound auto fluorescence at 590 nm (red) in HEK293 cells (AID 720679)
Procedure, shortened: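 Intensity at 540nm excitation and 590nm emission is reported as Rose Bengal sodium-equivalent autofluorescence. Measurements followed overnight exposure (37C, 5% CO2) of HEK293 cells, 2,000 per well, to 23 nL compound.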

[9] = qHTS assay for small molecule disruptors of the mitochondrial membrane potential - cell viability (AID 720634; calls by dose curve;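 note: human HepG2 liver cancer cells; series mostly up to about 83 µM; nearly all actives have a fitted effect of over 20% in size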)
Procedure, shortened: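 Cells: HepG2, 2,000/well, attached overnight. Compound 1 hr, 37 C/5% CO2. +m-MPI dye, +CellTiter-Glo 30 min RT. Readout: luminescence (ATP).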

SMILES | Potency [1] | Potency [2] | Potency [3] | Potency [4] | Potency [5] | Potency [6] | Potency [7] | Potency [8] | Potency [9] | fluorescence, relative to Rose Bengal [5] | fluorescence, % of fluorescein control [6] | fluorescence, % of triamterene [7] | fluorescence, % of fluorescent control [8]
CC(C)(C)CC(C)(C)c1ccc(O)c(Cc2ccc(Cl)cc2Cl)c1 | inactive | 13.3 µM (active) | 23.7 µM (active) | 1.68 µM (active) | inactive | inactive | inactive | inactive |  |  |  |  | 
CCC1OCC(COc2ccc(Oc3ccccc3)cc2)O1 (stereo not drawn) | inactive | inactive | inactive |  | inactive | inactive | inactive | inactive | inactive |  |  |  | 
Oc1ccc2c(c1)-c1ccccc1C2 | inactive | inactive | inactive | 9.69 µM (active) | inactive | inactive | inactive | inactive |  |  |  |  | 
Oc1ccc(C2(c3ccc(O)cc3)CC3CC2C2CCCC32)cc1 (stereo not drawn) | inactive | 58.7 µM (active) |  | 33 µM (active) | inactive | inactive | inactive | inactive | inactive |  |  |  | 
CCCCN(CCCC)c1ccc(C(=O)c2ccccc2C(=O)O)c(O)c1 | inactive | 17.4 µM (active) | inactive |  | inactive | inactive | inactive | inactive | inactive |  |  |  | 
OCc1c[nH]c2ccccc12 | inactive | inactive | inactive | 24.3 µM (active) | inactive | inactive | inactive | inactive |  |  |  |  | 
CC(C)C(C)(C)C(C)(C)C(C)(C)S | inactive | inactive | inactive |  | inactive | inactive | inactive | inactive |  |  |  |  | 
Clc1ccc2n[nH]nc2c1 | inactive | inactive | inactive |  | inactive | inactive | inactive | inactive | inactive |  |  |  | 
CC1(C)CCC(C)(C)c2cc(C(=O)Nc3ccc(C(=O)O)cc3)ccc21 | inactive | 61.1 µM (active) |  | 54.5 µM (active) | inactive | inactive | inactive | inactive | inactive |  |  |  | 
CC(C)(C)CC(C)(C)c1ccc(OCCOCC[N+](C)(C)Cc2ccccc2)cc1 | inactive | 29.8 µM (active) and 61.1 µM (active) | 29.8 µM (active) and 68.5 µM (active) | 11.9 µM (active) and 21.7 µM (active) | inactive | inactive | inactive | inactive |  |  |  |  | 
O=C(Oc1ccccc1)c1ccccc1C(=O)Oc1ccccc1 | inactive | inactive | inactive |  | inactive | inactive | inactive | inactive |  |  |  |  | 
C=CC(=O)OCC(CO)(COC(=O)C=C)COC(=O)C=C | 4.87 µM (active) and 5.45 µM (active) | 4.34 µM (active) | 12.2 µM (active) and 15.4 µM (active) |  | inactive | inactive | inactive | inactive |  |  |  |  | 
Cc1onc(-c2ccccc2Cl)c1C(=O)N[C@@H]1C(=O)N2[C@@H]1SC(C)(C)[C@@H]2C(=O)O | inactive | inactive | inactive |  |  |  |  |  | inactive | -0.424% [at 18.6 µM] | -0.13% [at 18.6 µM] | -0.0411% [at 18.6 µM] | 0.844% [at 18.6 µM]
Cc1ccc(O)c2ncccc12 | inactive | inactive | inactive |  | inactive | inactive | inactive | inactive | inactive |  |  |  | 
CCCN(CCC)C(=O)C(CCC(=O)OCCCN1CCN(CCOC(=O)Cc2c(C)n(C(=O)c3ccc(Cl)cc3)c3ccc(OC)cc23)CC1)NC(=O)c1ccccc1 (stereo not drawn) | inactive | inactive | 26.6 µM (active) |  | inactive | inactive | inactive | inactive | inactive |  |  |  | 
C[C@H](CCC(=O)O)[C@H]1CC[C@H]2[C@@H]3CC[C@@H]4C[C@H](O)CC[C@]4(C)[C@H]3CC[C@]12C | inactive | 27.2 µM (active) and 27.3 µM (active) | inactive | 60.9 µM (active) | inactive | inactive | inactive | inactive |  |  |  |  | 
CC(C)n1nc(-c2cc3cc(O)ccc3[nH]2)c2c(N)ncnc21 | 9.44 µM (active) | 26.6 µM (active) | 0.75 µM (active) |  | inactive | inactive | inactive | inactive | inactive |  |  |  | 
CCCCCCCCCCC=O | inactive | inactive | inactive | inactive | inactive | inactive | inactive | inactive | inactive |  |  |  | 
CCCCC(CC)COC(=O)c1ccccc1C(=O)O (stereo not drawn) | inactive | inactive | inactive |  | inactive | inactive | inactive | inactive | inactive |  |  |  | 
CCCCCCC[N+](CC)(CC)CCCCc1ccc(Cl)cc1 | inactive | inactive | inactive |  |  |  |  |  | inactive | -0.305% [at 18.6 µM] | -0.0059% [at 18.6 µM] | 0.0756% [at 18.6 µM] | -0.312% [at 18.6 µM]
